Screens from PubChem.
PKM2 activator: activators of human pyruvate kinase M2; 260,000 tested, 0.34% active; AID 1631; purified PKM2, Kinase-Glo ATP luminescence, activation; response scale: 0% is enzyme alone, no compound; Potency, µM (doses to about 57.5 µM), hits mostly activators; note: nearly all actives have a fitted effect of over 55% in size
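ATP formation by purified human PK-M2, quantified via coupled luciferase luminescence after 1 h at room temperature with 0.1 mM ADP and 0.5 mM PEP final.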
KAT2A inh: GCN5L2 (KAT2A) acetyltransferase inhibition | Q92830 | GCN5L2 HAT assay, ThioGlo1 CoA-SH fluorescence | Potency, µM (doses to about 58.9 µM), usual class: inhibitors | 390,000 tested, 0.21% active | AID 504327
Target sequence (Q92830 whole entry, looked up): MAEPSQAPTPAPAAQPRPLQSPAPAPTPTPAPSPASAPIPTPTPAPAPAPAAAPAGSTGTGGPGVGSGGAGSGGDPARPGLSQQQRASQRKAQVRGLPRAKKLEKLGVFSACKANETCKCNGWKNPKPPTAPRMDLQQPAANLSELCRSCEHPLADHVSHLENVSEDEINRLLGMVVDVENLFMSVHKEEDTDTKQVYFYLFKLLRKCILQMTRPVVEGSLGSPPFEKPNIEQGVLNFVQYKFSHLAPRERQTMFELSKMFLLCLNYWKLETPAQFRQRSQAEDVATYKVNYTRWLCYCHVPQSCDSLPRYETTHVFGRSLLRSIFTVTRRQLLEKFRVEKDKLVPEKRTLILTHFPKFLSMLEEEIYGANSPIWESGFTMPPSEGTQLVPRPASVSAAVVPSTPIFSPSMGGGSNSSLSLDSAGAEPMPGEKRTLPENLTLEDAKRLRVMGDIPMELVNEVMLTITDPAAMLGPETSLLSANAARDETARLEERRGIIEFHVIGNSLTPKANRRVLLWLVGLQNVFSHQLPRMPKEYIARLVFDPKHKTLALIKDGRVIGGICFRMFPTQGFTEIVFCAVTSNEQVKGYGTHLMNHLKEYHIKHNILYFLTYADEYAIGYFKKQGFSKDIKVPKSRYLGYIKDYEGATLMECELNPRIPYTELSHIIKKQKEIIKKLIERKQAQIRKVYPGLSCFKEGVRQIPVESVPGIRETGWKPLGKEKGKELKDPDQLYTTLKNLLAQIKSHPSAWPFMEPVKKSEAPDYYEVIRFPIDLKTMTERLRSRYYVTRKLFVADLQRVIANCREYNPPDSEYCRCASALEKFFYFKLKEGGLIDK
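GCN5L2 (20nM final) in 50mM HEPES, 0.1mM EDTA pH 7.5, 0.01% Tween-20 was preincubated 15 min at room temperature with compound, then given ThioGlo1 (50uM), H3(1-25) peptide (75uM) and acetyl-CoA (70uM); CoA-thiol fluorescence (Ex340/Em540) was read at 0 and 20 min.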
Mito fusion act: inhibitors of mitochondrial division or activators of mitochondrial fusion | S. cerevisiae fusion-defective mutant growth rescue, CellTiterGlo 48 h | Potency, µM (doses to about 46.1 µM), most hits filed as activators | 320,000 tested, 0.23% active | AID 485298; note: nearly all actives have a fitted effect of over 45% in size
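Growth-rescue viability read-out: after 48 h at the non-permissive 37C in glycerol/ethanol YPEG, yeast mitochondrial fusion mutants are measured by CellTiterGlo luminescence; compounds (23 nl pinned per well) restoring growth score as division inhibitors or fusion activators.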
VDR inh: vitamin D3 receptor (human) inhibition; VDR-SRC2-3 peptide fluorescence polarization, 2 h; Potency, µM, hits mostly inhibitors; 400,000 tested, 0.93% active; AID 504847
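Fluorescence polarization assay of small-molecule disruption of VDR binding to coregulator peptide SRC2-3. Compounds and controls pin-transferred, then read after 2 h incubation at ambient room temperature.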
PLK1 PBD inh: blocks phosphopeptide binding to human PLK1 polo-box domain. Potency, µM, hits mostly inhibitors. P53350. 360,000 tested, 2.8% active. Plk1 PBD binding of FITC phosphopeptide, fluorescence polarization. AID 720504; note: series mostly up to about 57 µM; nearly all actives have a fitted effect of over 65% in size
GLS inhibitor: glutaminase GLS (human) inhibition; O94925; Potency, µM (highest dose often 45.5 µM), hits mostly inhibitors; AID 624170; GLS enzymatic activity, qHTS titration; 410,000 tested, 0.21% active
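Read-out is an Amplex red fluorescence increase coupled through glutamate oxidase and HRP, measured before and after 30 min room-temperature incubation. hKGA is in 45 mM KH2PO4 (pH 8.2) with 0.02% Tween-20; glutamine added as 1mM solution.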
VDR inh confirm: confirmation of human vitamin D receptor inhibitors; Potency, µM, actives largely listed as inhibitors; shares compounds with VDR inh; VDR-coactivator inhibition assay, qHTS confirmation; 840 tested, 89% active
VDR FP fluor: VDR (human) coactivator binding inhibition, fluorescein polarization; shares compounds with VDR inh; 840 tested, 48% active; AID 602200; VDR-coactivator binding, fluorescein fluorescence polarization; Potency, µM (titrated, usually from 57.1 µM), most hits filed as inhibitors
VDR bla: VDR (human) inhibition, cell-based beta-lactamase validation | VDR beta-lactamase reporter cells, FRET ratio; cells co-treated with VDR agonist LG190178 | AID 602202 | 840 tested, 23% active | shares compounds with VDR inh | Potency, µM (series often up to 46.1 µM), usual class: inhibitors
VDR cytotox: counter-screen for vitamin D receptor inhibitors: cytotoxicity; Potency, µM (titrated, usually from 48.3 µM), most hits filed as cytotoxic; shares compounds with VDR inh; cytotoxicity counter-screen, cell viability, qHTS; AID 602204; 840 tested, 18% active; note: nearly all actives have a fitted effect of over 75% in size
GLS confirm: glutaminase (human) inhibition, hit confirmation; shares compounds with GLS inhibitor; biochemical glutaminase enzyme inhibition assay; Potency, µM (top dose mostly 46.1 µM), most hits filed as inhibitors; 35 tested, under 10 active; AID 624261; calls by dose curve
GLS HRP counter: counter-screen for glutaminase inhibitors: HRP coupled enzyme inhibition; shares compounds with GLS inhibitor; HRP/glutamate oxidase coupled Amplex Red fluorescence counterscreen; activity change, negative = inhibition, % at 46.1 µM; 35 tested, under 10 active
HEK293 tox: counter-screen for glutaminase inhibitors: HEK-293 cytotoxicity. shares compounds with GLS inhibitor. HEK-293 viability, CellTiter-Glo luminescence, 24 h. activity change, negative = cytotoxicity, % at 46.1 µM. 35 tested, under 10 active. AID 624264
TbPYK inh: confirmation of Trypanosoma brucei pyruvate kinase inhibitors | shares compounds with PLK1 PBD inh | recombinant TbPYK, Kinase-Glo ATP luminescence | Potency, µM (doses to about 76.9 µM), actives largely listed as inhibitors | 890 tested, 67% active | AID 720569; note: nearly all actives have a fitted effect of over 70% in size
TbPYK orthogonal: TbPYK inhibition, orthogonal confirmation; 890 tested, 62% active; recombinant TbPYK, ADP-Glo luminescence, 60 min; Potency, µM (series often up to 76.9 µM), actives largely listed as inhibitors; shares compounds with PLK1 PBD inh; note: nearly all actives have a fitted effect of over 75% in size
Of the large screens only hits and unclear results are named; the others gave an inactive call (follow-up assays come after a bar, where shown). Hits are enriched below; roughly 3.4% of the tested compounds scored in any of these assays. Unless noted, calls come from the whole dose curve; as a rule, active = well fitted curve in the direction sought with a large enough effect; inconclusive = small, poorly fitted or top-dose-only effect, or another doubt; inactive = no such curve, though single readings can be large; an effect the other way counts as inactive or inconclusive.

CCCc1nn2c(=O)c(C(c3ccc(C)cc3)c3c(O)nc4sc(CCC)nn4c3=O)c(O)nc2s1	none
CC[C@H](C)[C@H](NC(=O)[C@H](CCCNC(=N)N)NC(=O)[C@@H]1CCCN1C(=O)[C@H](Cc1ccccc1)NC(=O)[C@H](Cc1cnc[nH]1)NC(=O)[C@H](CCCNC(=N)N)NC(=O)[C@@H](NC(=O)[C@H](C)NC(=O)[C@H](CCC(=O)O)NC(=O)[C@H](CC(N)=O)NC(=O)[C@@H](N)CCCCN)C(C)C)C(=O)N[C@@H](Cc1c[nH]c2ccccc12)C(=O)N[C@@H](CC(C)C)C(=O)O	none (no result: PKM2 activator, Mito fusion act, PLK1 PBD inh, GLS inhibitor)
O=C1CNc2cc(Cl)ccc2N1	GLS inhibitor inconclusive (no result: PKM2 activator, KAT2A inh, Mito fusion act, VDR inh)
CCCC(=O)OCCNc1cc(Sc2nccn2C)c2nonc2c1[N+](=O)[O-]	PKM2 activator inconclusive, VDR inh 50µM, PLK1 PBD inh 2.4µM | VDR inh confirm 8.4 | VDR FP fluor inconclusive | VDR bla 16µM | VDR cytotox 21µM
CCc1cc(=O)oc2cc3occ(C)c3cc12	none
C=CCNC(=S)N1CCN(Cc2ccc3c(c2)OCO3)CC1	none
COc1ccc(N2C[C@H](CSC)[C@@H](CC(=O)Nc3ccc(Br)cc3)C2=O)cc1	none (no result: PKM2 activator, KAT2A inh, Mito fusion act, VDR inh)
Cc1ccccc1OCCCN1C(=O)C(=O)c2cccc(C)c21	VDR inh 32µM, PLK1 PBD inh inconclusive | VDR inh confirm inconclusive | VDR FP fluor 11µM | VDR bla inactive | VDR cytotox inactive
COc1ccc(C(=O)/C=C/C(=O)N(CC(=O)NC2CCCCC2)Cc2cccs2)c(O)c1	PKM2 activator 13µM, VDR inh 45µM, PLK1 PBD inh 6.7µM | VDR inh confirm 15 | VDR FP fluor inconclusive | VDR bla 7.3µM | VDR cytotox 15µM | TbPYK inh 4.5µM | TbPYK orthogonal 14µM
O=C1ON=C(c2ccccc2)/C1=C/c1ccccc1	VDR inh 45µM, PLK1 PBD inh 5.3µM | VDR inh confirm 19 | VDR FP fluor 6.3µM | VDR bla inactive | VDR cytotox inactive
O=C1/C(=C/c2cccc([N+](=O)[O-])c2)CCc2ccccc21	VDR inh inconclusive | VDR inh confirm 13 | VDR FP fluor 25µM | VDR bla inconclusive | VDR cytotox inconclusive
CC1=NNC(=O)C1C(c1cccc(O)c1)C(C#N)C#N (stereo not given)	none
O=C(NN1CCOCC1)c1ccc(Br)s1	none
COc1ccc2oc3cc(C)[n+]([O-])c(-c4ccc(C)cc4)c3c2c1	Mito fusion act inconclusive
CSc1ccc(/C=C/C(=O)c2c(O)cc(C)oc2=O)cc1	KAT2A inh inconclusive, VDR inh inconclusive | VDR inh confirm 5.3 | VDR FP fluor inactive | VDR bla inconclusive | VDR cytotox inconclusive
CCCc1nnc(NC(=O)c2nc(S(=O)(=O)Cc3cccc(C)c3)ncc2Cl)s1	VDR inh 14µM (no result: PKM2 activator) | VDR inh confirm 6 | VDR FP fluor inconclusive | VDR bla 12µM | VDR cytotox 16µM
O=C(/C=C/c1ccncc1)c1ccc2c(c1)OCCO2	VDR inh 28µM | VDR inh confirm 27 | VDR FP fluor inconclusive | VDR bla inactive | VDR cytotox inactive
O=C(NC(=S)Nc1cc(C(F)(F)F)ccc1Cl)c1ccccc1	none
Cc1ccc(S(=O)(=O)Nc2ccc(O)c3ccccc23)c(C)c1	VDR inh 28µM, PLK1 PBD inh 4.2µM, GLS inhibitor 7.9µM (no result: PKM2 activator) | VDR inh confirm 11 | VDR FP fluor 10µM | VDR bla inactive | VDR cytotox inconclusive | GLS confirm inconclusive | GLS HRP counter inactive | HEK293 tox inactive
O=S1(=O)C=C(Sc2nnc(-c3ccccc3)o2)c2ccccc21	VDR inh inconclusive, PLK1 PBD inh 1.9µM | VDR inh confirm 2.2 | VDR FP fluor 1.6µM | VDR bla inconclusive | VDR cytotox 12µM | TbPYK inh 20µM | TbPYK orthogonal 22µM
O=C(OC1C2CCC1C1CN(CCc3ccccc3)CC12)c1ccccc1 (stereo not given)	none
COCCN(CC(=O)NC1CCCCC1)C(=O)/C=C/C(=O)c1ccc(OC)cc1O	VDR inh 16µM, PLK1 PBD inh 21µM | VDR inh confirm 9.5 | VDR FP fluor inconclusive | VDR bla 21µM | VDR cytotox inconclusive | TbPYK inh 7.1µM | TbPYK orthogonal 13µM
Cc1cccc(CS(=O)(=O)c2ncc(Cl)c(C(=O)Nc3c(C)cccc3C)n2)c1	VDR inh 22µM, PLK1 PBD inh 19µM (no result: PKM2 activator) | VDR inh confirm 6.7 | VDR FP fluor inconclusive | VDR bla 15µM | VDR cytotox inconclusive
COc1ccc2ccccc2c1/C=N/Nc1ccc(Cl)c(C(=O)O)c1	PLK1 PBD inh inconclusive, GLS inhibitor inconclusive
Cc1cccc2c1N(CCCOc1ccccc1)C(=O)C2=O	VDR inh 50µM, PLK1 PBD inh inconclusive | VDR inh confirm 19 | VDR FP fluor inconclusive | VDR bla inactive | VDR cytotox inactive
